Reference: PubChem BioAssay (EPA / NIEHS)
Results filed as inconclusive are left out. Active and inactive are the calls of the source. The calls were made as follows: active = hit-call score of the fitted dose curve at least 0.9, where 1 is the maximum; inconclusive = response in the unintended direction; inactive = score below 0.9.

Experiment: TOX21_TRB_BLA_Antagonist_Followup_viability: Viability Assessment in the Tox21 Thyroid Hormone Receptor beta Antagonism Beta-lactamase (BLA) Follow-Up Assay (AID 2283961)
Source text: The GeneBLAzer TRb-UAS-bla HEK293T assay kit for human TRb (ThermoFisherScientific Catalog No. K1684) was used as a secondary assay for specificity (TRb-bla).This assay contained the ligand-binding domain (LBD) of the human TRb fused to the DNA-binding domain of GAL4 stably integrated in the GeneBLAzer UAS-bla HEK293Tcell line. The reporter gene, b-lactamase, is under the transcriptional control of a UAS that binds the GAL4 DNA-binding domain. A cell viability assay was run in parallel for these cells as well using the CellTiter-Glo viability assay kit.TOX21_TRB_BLA_Antagonist_Followup_viability is a component of the TOX21_TRB_BLA_Antagonist_Followup assay. This component measures cell viability using the CellTiter-Glo Luciferase-coupled ATP quantitation.TOX21_TRB_BLA_Antagonist_Followup_viability used a type of viability reporter where loss-of-signal activity can be used to understand changes in the cell viability. Furthermore, this assay endpoint can be referred to as a secondary readout, because this assay has produced multiple assay endpoints where this one serves a viability function. To generalize the intended target to other relatable targets, this assay endpoint is annotated to the cell cycle intended target family, where the subfamily is cytotoxicity.
Cell Media Required: Growth (90% DMEM/F-12, 10% Fetal Bovine Calf Serum, 100U/ml Penicillin, 100 ug/ml Streptomycin), Assay (10ng/mL sodium selenite, 10 ug/mL humanapo-transferrin, 10 uM ethanolamine, 10 ug/mL insulin, 500 ug/mL bovine serum albumin (BSA))Assay Protocol: TRb-bla cells were dispensed at 3,000 cells/well in 5 uL of the assay medium containing phenol red-free DMEM with 2% charcoal-stripped FBS in 1,536-well black-wall/clear-bottom plates using an FRD. After 5-h incubation at 37C/5% CO2 for cell attachment to the well bottom, 23nL of follow-up compounds dissolved in DMSO, 11 concentrations in triplicate, and the positive control (T3; agonist format) were transferred to the assay plates using a Pintool station. The assay plates were incubated at 37C/5% CO2 for 18h. One microliter LiveBLAzer FRET-B/G CCF4-AM substrate was added to each well using an FRD. After 2-h incubation at room temperature, the fluorescence intensity was measured using an Envision plate reader. Data were expressed as the ratio of 460:530nm. The cytotoxicity of the compounds was measured in the same plates by adding 4 uL of CellTiter-Glo reagent to each well and incubating the plates at room temperature for 30 min. The luminescence intensity was measured using a ViewLux plate reader.For the luciferase reporter gene assay, 5 uL/well (agonist format) and 4 uL/well (antagonist format) ONE-Glo reagent (Promega Corporation) was added using an FRD and after 30-min incubation at room temperature, the luminescence intensity was measured using a ViewLux plate reader. Data were expressed as relative fluorescence units (cell viability assay) and relative luminescence units (luciferase reporter assay).

| Compound | outcome | AC50 |
| --- | --- | --- |
| CC[C@]1(O)CC[C@H]2[C@@H]3CCC4=CCCC[C@@H]4[C@H]3CC[C@@]21C | inactive | – |
| COC1=CC(=O)O[C@@H](/C=C/c2ccc3c(c2)OCO3)C1 | inactive | – |
| O=c1oc2ccccc2c(O)c1Cc1c(O)c2ccccc2oc1=O | inactive | – |
| O=C(N[C@@H]1N=C(c2ccccc2F)c2cccc3c2N(CC3)C1=O)c1cc2ccccc2[nH]1 | inactive | – |
| CCN(CC)CCO[C@H]1CC[C@@]2(C)C(=CC[C@@H]3[C@@H]2CC[C@]2(C)C(=O)CC[C@@H]32)C1 | inactive | – |
| O=C1OC2(c3cc(Br)c(O)cc3Oc3c2cc(Br)c(O)[c]3[Hg])c2ccccc21 (configuration not stated) | inactive | – |
| CCC(COC(=O)c1cc(OC)c(OC)c(OC)c1)(c1ccccc1)N(C)C (configuration not stated) | inactive | – |
| C=CC[C@]1(O)CC[C@H]2[C@@H]3CCC4=CC(=O)CCC4=C3C=C[C@@]21C | inactive | – |
| CC(=O)[C@H]1CC[C@H]2[C@@H]3CC[C@@H]4C[C@H](O)CC[C@]4(C)[C@H]3CC[C@]12C | inactive | – |
| CCCCCCCCCCn1cc[n+](C)c1 | – | 7.88 µM (active) |
| CN1C(=O)[C@@H](NC(=O)c2cc3ccccc3[nH]2)N=C(c2ccccc2)c2ccccc21 | inactive | – |
| COc1cc([C@@H]2c3cc4c(cc3[C@@H](O)[C@H]3COC(=O)[C@H]23)OCO4)cc(OC)c1O | inactive | – |
